Rows were chosen to be rich in hits. Some 2% of all compounds tested hit in one or more screens of this group.
TAG inh – inhibitors of triacylglycerol accumulation, primary screen, cell-based, uHTS, fluorescence, H9c2; inhibition, % at 12.5 µM; H9c2 cells, Nile Red lipid (TAG) fluorescence; cells loaded with 200 µM oleic acid; 230,000 compounds, 0.66% hits;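 active = pattern-corrected inhibition of lipid staining of at least 50% with the nuclear-stain viability signal not falling by more than 50%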;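 also: 0% = DMSO wells and 100% = triacsin C control wells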
CHT inh – inhibitors of human choline transporter CHT | 310,000 compounds, 0.86% hits | B-score at 10 µM | CHT-expressing cells, membrane potential dye, choline response; active compounds read low | High affinity choline transporter 1 (Homo sapiens), Q9GZV3;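 active = B-score over 3 SD under the library average, and starting fluorescence ratio not unusually high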;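 also: choline stimulus applied at its EC90 after an EC20 pre-addition; B-score computed on integrated fluorescence ratio after choline addition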
Target sequence (Q9GZV3 whole entry, looked up): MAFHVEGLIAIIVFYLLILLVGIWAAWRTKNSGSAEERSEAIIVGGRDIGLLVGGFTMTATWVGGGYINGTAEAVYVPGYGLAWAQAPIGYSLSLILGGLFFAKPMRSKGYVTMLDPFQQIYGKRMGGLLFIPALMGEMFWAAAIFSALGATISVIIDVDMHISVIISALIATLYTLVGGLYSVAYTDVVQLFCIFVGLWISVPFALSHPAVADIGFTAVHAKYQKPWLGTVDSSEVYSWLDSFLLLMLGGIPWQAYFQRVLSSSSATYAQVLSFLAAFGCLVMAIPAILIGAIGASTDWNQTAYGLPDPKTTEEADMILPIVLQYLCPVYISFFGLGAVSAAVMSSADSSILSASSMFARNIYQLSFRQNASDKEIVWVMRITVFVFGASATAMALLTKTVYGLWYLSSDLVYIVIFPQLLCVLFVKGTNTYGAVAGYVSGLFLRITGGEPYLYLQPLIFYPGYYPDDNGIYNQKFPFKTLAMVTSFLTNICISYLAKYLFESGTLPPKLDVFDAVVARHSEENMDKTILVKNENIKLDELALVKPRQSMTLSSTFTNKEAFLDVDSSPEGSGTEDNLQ
Kir21 inh – inhibitors of mouse Kir2.1 inward-rectifier potassium channel; Inward rectifier potassium channel 2 (Mus musculus), P35561; HEK293-Kir2.1, FluxOR thallium flux fluorescence; active compounds read low; B-score at 10 µM; 310,000 compounds, 0.85% hits;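 active = fluorescence ratio B-score at or below minus 3 SD of library scores, with starting-brightness B-score within 2 SD, cut at about -4.2 in these data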;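 also: channel flux triggered by added potassium and thallium sulfate stimulus; B-score of peak minus minimum fluorescence over baseline after thallium stimulus; more negative B-score means stronger Kir2.1 block with less thallium influx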
CHT allo act – CHT positive allosteric modulators, primary screen, cell-based, membrane potential dye, choline EC20. High affinity choline transporter 1 (Homo sapiens), Q9GZV3. CHT-expressing cells; active compounds read high; LV-AA mutant CHT in HEK293 cells. B-score at 10 µM. 310,000 compounds, 0.49% hits;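 active = initial fluorescence not abnormally high and integrated response B-score, plate-corrected, over 3 SD above library mean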
CHT activ conf – CHT activators, confirmation, cell-based, membrane potential dye, duplicate. AID 504833, 2011. activation, % at 10 µM. shares compounds with CHT allo act. 2,500 compounds, 91% hits. CHT-expressing cells, membrane potential dye fluorescence (FDSS); % of choline EC20–EC90 response window; HEK293 expressing CHT LV-AA mutant; choline added at its EC20;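 active = primary screen active, with duplicate mean activation above negative control mean plus 3 SD, cut at about 11% in these data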
HEK293 MP dye – membrane potential response in parental HEK293 cells, counter-screen for CHT activator project, cell-based, membrane potential dye; AID 623908, 2012; shares compounds with CHT allo act; membrane potential dye fluorescence (FDSS); measured after EC20 choline addition; ratio readout change at 10 µM, hits read low; 2,500 compounds, 62% hits;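 active = duplicate-averaged ratio beyond 3 SD from buffer wells, up or down, though filed actives are nearly all decreases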
* hit, by the source's call; i = inactive; · = no result given.

SMILES	TAG inh	CHT inh	Kir21 inh	CHT allo act	CHT activ conf	HEK293 MP dye
CCOC(=O)C1(CCOc2ccccc2)CCN(Cc2cc(OC)ccc2OC)CC1	2	i	-0.18	i	30*	i
CCCCCCCN1C(N(C)C)=NC[C@@H]1Cc1ccccc1	-14	i	·	6.8*	25*	i
CN1CCN(Cc2cc(=O)oc3cc4c(cc23)CCC4)CC1	6	i	-1.9	i	22*	-49*
Cc1nn2c(C(F)(F)F)c3c(nc2c1-c1ccccc1)CCC3	·	i	0.18	i	·	·
COC(=O)c1cc2ccc(OC)cc2c2cc(OC)c(OC)cc12	48	·	·	·	·	·
C=CCc1ccc(OCC(O)COCC)c(OC)c1 (configuration not stated)	·	i	0.97	i	·	·
COc1cc(Nc2ccc(S(=O)(=O)N3CCN(C)CC3)cc2[N+](=O)[O-])cc(OC)c1	-2	i	-1.8	i	9	-21*
CC[n+]1cc(-c2ccccc2)nc(N2CCOCC2)n1	·	i	0.12	i	41*	-39*
COc1ccc(C(=O)Nc2nc(C)cc(C)n2)cc1[N+](=O)[O-]	-15	i	-0.93	i	19*	-39*
CCCC(CCC)C(=O)Nc1ccc2c(c1)N(C(=O)CCN1CCN(C)CC1)c1ccccc1CC2	12	i	0.26	6.8*	19*	i
CSc1nnc(-c2ccccc2N=Cc2c(C)[nH]n(-c3ccc4ccccc4c3)c2=O)c(=O)[nH]1	9	i	0.67	8.3*	24*	i
C=CCn1c(SCCN2CCCCC2)nc2c1c(=O)[nH]c(=O)n2C	-4	i	0.92	10*	64*	-63*
Cc1ccccc1C[n+]1cccc2ccccc21	-27	i	-0.69	7*	52*	-42*
CC(C)(C)N(NS(=O)(=O)c1ccc(F)cc1)c1ccccc1	·	i	-0.08	i	·	·
Cc1cc(-c2ccccc2)cc(-c2ccccc2)[n+]1C	-11	i	-1.9	6.8*	79*	-23*
O=C(NCCOc1ccccc1)c1cc([N+](=O)[O-])ccc1N1CCOCC1	44	·	·	·	·	·
C=CCSc1nnc(-c2ccccc2N=Cc2c(C)[nH]n(-c3ccccc3)c2=O)c(=O)[nH]1	-16	i	1.4	i	·	·
COc1ccc(-c2nc(CN3CCN(C(=O)c4ccco4)CC3)c(C)o2)c(F)c1	6	i	1.9	i	·	·
O=C(COC(=O)CNS(=O)(=O)c1ccccc1)Nc1ncc(Cl)cc1Cl	6	·	·	·	·	·
Cc1cccc(N2CCN(Cc3cc(=O)n4ccsc4n3)CC2)c1C	-3	i	2	i	·	·
Cc1nnc2n(C)c(=O)c3c4c(sc3n12)COC(C)(C)C4	2	i	-1.4	6.5*	74*	-72*
CN(CC(=O)OCC(=O)NC1CCCC1)S(=O)(=O)c1ccc(Cl)cc1	-7	·	·	·	·	·
CN(C)CCOc1ccc(C(C)(C)c2ccccc2)cc1	-11	i	0.75	i	·	·
CC1CCCC(NC(=O)c2cccc(S(=O)(=O)NCc3ccccc3)c2)C1C (configuration not stated)	6	·	·	·	·	·
NC(=O)C1CCCN(C(=O)CCC(=O)c2cccs2)C1 (configuration not stated)	0	·	·	·	·	·
SMILES	TAG inh	CHT inh	Kir21 inh	CHT allo act	CHT activ conf	HEK293 MP dye
O=C(COc1ccc2c(c1)oc(=O)c1ccccc12)NCC1CCC(C(=O)O)CC1 (configuration not stated)	·	i	1.7	6.3*	32*	-20*
N#CCCn1cc(CNC2CCC(O)CC2)c2ccccc21 (configuration not stated)	·	i	0.37	i	·	·
Cn1c(=Nc2ccc(N3CCOCC3)cc2)ccc2ccccc21	-6	i	0.76	i	·	·
COc1cccc(-c2nc3ccccc3s2)c1	0	i	0.08	i	·	·
COC(=O)c1ccccc1NC(=O)CSc1nnc(-c2ccc(C)cc2)o1	·	·	1.4	·	·	·
O=C(NCc1ccccc1)/C(=C\c1ccccc1)NC(=O)c1ccco1	·	i	-0.07	i	·	·
Cn1c(Cc2ccccc2)[n+](C)c2ccccc21	15	i	1	i	49*	-41*
CC(C)(C)OC(=O)NCCCCCc1nnc(SCc2ccccc2F)o1	1	i	-0.53	i	·	·
COc1ccc(C(c2nnnn2Cc2cccs2)N2CCN(c3ccccc3F)CC2)cc1 (configuration not stated)	-9	i	-1.1	i	31*	i
CCOC(=O)c1c(C)n(-c2ccc(OC)cc2)c2ccc(O)c(CN(C)C)c12	40	i	-2	6.5*	9	-26*
CCOC(=O)C1(Cc2cccc(OC)c2)CCN(Cc2cccc3cnccc23)CC1	-18	i	0.01	i	22*	i
Cc1ccc(-c2c3c(=O)n(C)c(=O)n(C)c3cn2CCCN2CCOCC2)cc1	·	i	-0.19	8.1*	70*	-68*
CN1CCN(c2c(F)cc3c(=O)c(C(=O)O)cn4c3c2SCC4)CC1	-15	i	-0.25	9.9*	23*	-69*
COc1cc(CN2CCC(C(=O)NC(c3ccc(F)cc3)c3ccc4ccccc4n3)CC2)cc(OC)c1 (configuration not stated)	48	·	·	·	·	·
CC1=C(c2ccccc2)SC2=NCCN21	·	i	-0.07	i	55*	-56*
CSCCC(NC(=O)c1ccccc1Cl)C(=O)NNC(=O)c1ccncc1 (configuration not stated)	6	i	0.51	i	·	·
CN(CCOc1ccccc1)CC(=O)Nc1ccc(Cl)c(S(=O)(=O)N(C)C)c1	-16	i	-1	7*	5	i
N#Cc1c(=O)c2nc(NCc3ccccc3)ncc2n2ccccc12	·	i	-1.1	i	24*	-40*
Cc1ccc(OCC(=O)NNC(=O)Cc2ccc(S(=O)(=O)N3CCOCC3)s2)cc1	24	i	1	i	·	·
COCC1CCN(Cc2cn[nH]c2-c2ccc(OC)cc2F)C1 (configuration not stated)	7	i	-0.12	i	21*	i
CC(C)C(OC(=O)CN1C(=O)c2ccccc2C1=O)C(=O)NC1CCCC1 (configuration not stated)	·	i	0.58	i	·	·
Cc1ccc2ccc3cccnc3c2n1	·	i	0.92	6.9*	55*	-73*
CCN(c1ccccc1)S(=O)(=O)c1ccc(Oc2ccccc2)c(N)c1	-2	·	·	·	·	·
CCOC(=O)c1sc(=N)n(-c2ccc(OC)cc2)c1C	·	i	-0.65	i	·	·
Cc1ccccc1C(=O)Oc1ccc(Cl)cc1C(=S)N1CCOCC1	-14	i	-1.7	i	·	·
CCCCCCn1c(CN2CCN(Cc3ccccc3)CC2)nc2c1c(=O)n(C)c(=O)n2C	·	i	-1.4	i	24*	i

High-throughput results from PubChem.
